NIH3T3 tox – Cytotoxic Profiling in NIH 3T3 Cell Line of Diverse Libraries Using Quantitative High-Throughput Screening; NIH 3T3 viability, CellTiter-Glo ATP luminescence, 48-72 h; Potency, µM (titrated, usually from 96.7 µM), inactives show at the top dose activity change, negative = cytotoxicity, hits mostly inhibitors; 4.3% of 94,000 active; also: nearly all actives have a fitted effect of over 55% in size
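Luminescent ATP readout (CellTiter-Glo, 10 min RT) after 48 or 72 hr compound exposure of NIH 3T3 cells seeded at 400 cells/well in 1536-well format; quantitative HTS.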
HEK cytotox – Cytotoxic Profiling in HEK 293 Cell Line of Diverse Libraries Using Quantitative High-Throughput Screening | HEK 293 viability, ATP luminescence (CellTiter-Glo), 48-72 h | Potency, µM (series often up to 115 µM), for the others: top-dose activity change, negative = cytotoxicity, usual class: inhibitors | 6.6% of 94,000 active | AID 1345083, 2018; also: nearly all actives have a fitted effect of over 60% in size
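CellTiter-Glo luminescence (cellular ATP) was read after 48 or 72 hr of compound exposure at 37 degree Celsius. Cells were HEK 293 plated at 250 cells/well.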
FLuc inh – Firefly luciferase inhibition profiling of diverse chemical library using quantitative high-throughput screening; purified P. pyralis luciferase, luminescence, biochemical; 2.5% of 76,000 active; Potency, µM (highest dose often 115 µM), usual class: inhibitors; Luciferin 4-monooxygenase (Photinus pyralis), P08659; also: nearly all actives have a fitted effect of over 65% in size
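Luminescence read by CCD imager after adding enzyme (10nM final) to wells holding compound, titrated in qHTS. Substrates 10uM each D-luciferin and ATP; buffer 50mM Tris acetate pH 7.5, 10mM Mg acetate, Tween-20, BSA.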
hNpr1 antagonist – Natriuretic polypeptide receptor (hNpr1) antagonism - Primary qHTS | Potency, µM (titrated, usually from 46.3 µM), without a hit: at the top dose activity change, negative = inhibition, actives largely listed as inhibitors | Atrial natriuretic peptide receptor 1 (Homo sapiens), P16066 | HEK293 hNpr1 GloSensor cGMP, ANP-stimulated luminescence | 1.6% of 76,000 active; calls by dose curve; also: nearly all actives have a fitted effect of over 60% in size
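Compound pre-incubated 30 min at room temperature on GloSensor-loaded HEK293 cells stably carrying hNpr1 and the pGS-40F cGMP biosensor. Stimulation uses hNppA at 0.1 nM final; luminescence is taken at baseline and 20 min post-agonist.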
Starred values were filed as active, the others as inactive; i = inactive; ? = inconclusive; . = no result shown; [ ] = dose if it differs, or a comment. An excerpt weighted towards active compounds, which were near 11% of everything screened. Unless noted, calls follow the shape of the dose curve; as a rule, active = well fitted curve in the direction sought with a large enough effect; inconclusive = small, poorly fitted or top-dose-only effect, or another doubt; inactive = no such curve, though single readings can be large; an effect the other way counts as inactive or inconclusive. % is scaled to controls: 0 for no effect and ±100 for the full control effect; potency is read from the fitted curve at half-maximal effect.

SMILES	NIH3T3 tox	HEK cytotox	FLuc inh	hNpr1 antagonist
COc1ccc(F)cc1-c1ccc(CN2CCCCC2C(=O)N2CCCN(C(C)=O)CC2)cc1 (stereo not given)	-35%	45µM*	.	.
CC(C)c1ccccc1NC(=O)Cn1ccn2nc3c(c2c1=O)CCCCC3	?	40µM*	i	-3%
Cn1nc(C(=O)N2CCC[C@H](n3c(=O)n(CC4CC4)c4cccnc43)C2)c2ccccc21	?	32µM*	.	.
OCC1(Cc2ccccc2Cl)CCN(Cc2cc3ccccc3o2)CC1	?	18µM*	i	?
Cc1cnc(CC2CCN(C(=O)Nc3ccc4c(c3)OCCO4)C2)n1C1CC1 (stereo not given)	-17%	-3%	.	.
COc1ccc(C(=O)N2CCC3(CC2)Cc2ccccc2NC3=O)cc1	35µM*	22µM*	i	-9%
COc1cccc(CN2CCC(N3C(=O)C(OCC4CC4)C34CCCCC4)CC2)c1OC (stereo not given)	?	?	i	-9%
Fc1ccc2c(c1)nc1n2[C@@H](CNC2CCCCC2)COC1	28µM*	?	i	-18%[70.6 µM]
O=C(NC1CCCc2c1cnn2-c1ccc(F)cc1F)c1c(F)cccc1Cl (stereo not given)	?	35µM*	i	?
CCOC(=O)N1CCN(C2CCCN(Cc3cc(C)ccc3-n3cccn3)C2)CC1 (stereo not given)	-21%	?	i	1%
CCN(C(=O)Cn1cccc1-c1nc(-c2ccc(OC)c(F)c2)no1)c1ccccc1	?	45µM*	i	-3%
NC(=O)COc1cccc(C(=O)N2C[C@H](CO)C[C@H](CN3CCCC3)C2)c1	0%	2%	i	0%
Cc1nnc(-c2cc(-c3cccc(N(C)C)c3)ccn2)n1Cc1ccccc1	50µM*	89µM*	?	4%[70.6 µM]
Cc1sc2ccn(C)c(=O)c2c1C(=O)N1CCN(c2ccc(F)cc2)CC1	4%	?	i	-8%
CC(=O)c1ccc(NC(=O)N2Cc3[nH]cnc3C[C@H]2c2nc(-c3ccc(F)cc3)no2)cc1	89µM*	-1%	?	-3%
COc1ccc(-c2ccc3ncc(Nc4ccc(C(N)=O)cc4)n3n2)cn1	?	?	i	-2%[70.6 µM]
O=C(NCc1cc(F)ccc1F)C1Cn2cccc2C(=O)N1Cc1ccccc1 (stereo not given)	-17%	-12%	i	0%
COc1ccc(-c2cc(N3CCCN(C(=O)C(C)c4ccccc4)CC3)n[nH]2)cc1 (stereo not given)	?	79µM*	i	-2%
CN1CCC(NC(=O)c2ccc3c(c2)n(Cc2ccc(F)cc2)c(=O)c2ccnn23)CC1	22µM*	25µM*	i	3%
CS(=O)(=O)N1CCCC1c1noc(CCC(=O)NCC2CC2)n1 (stereo not given)	i	6%	i	2%
CS(=O)(=O)c1ccc(CN2CCN3C(=O)N(c4ccccc4)C[C@H]3C2)cc1	?	?	i	-1%[70.6 µM]
O=C(c1ccc2c(c1)OCO2)N1CC(Oc2ccc(F)c(F)c2)C1	?	-27%	.	.
CN1C(=O)[C@@H]2C[C@@H](CN2C2CCC2)Oc2ccccc21	50µM*	89µM*	i	-16%[70.6 µM]
CC(C)(CN1CCOCC1)NC(=O)c1csc2nc(-c3ccc(F)cc3)cn12	-27%	?	i	0%
O=C(O)CCC1CCCN(S(=O)(=O)c2cccc(F)c2)C1 (stereo not given)	-2%	7%	i	0%
[C-]#[N+]C1CCN(C(=O)c2cc(-c3cccc(C(F)(F)F)c3)c3nncn3n2)CC1	-21%	-16%	.	.
CCOC(=O)C1CCN(C(=O)c2ccc3c(c2)N(CC)C2CCCCCN2C3=O)CC1 (stereo not given)	-30%	?	i	?
CC(C)CNC(=O)c1coc(COc2ccc3c(c2)C(c2ccccc2)N(C(=O)C(C)C)CC3)n1 (stereo not given)	40µM*	?	i	-16%
COC1C(=O)N(c2cccc(F)c2)C12CCN(C(=O)c1cc3ccccc3[nH]1)CC2 (stereo not given)	?	32µM*	?	-3%
CCOc1cccc(CNC(=O)[C@@]23CCCC[C@H]2N(C)C(=O)CC3)c1	-5%	-16%	i	-1%

High-throughput results from PubChem BioAssay.
